Experimental data taken from the supplement of paper PMC12632987.

B1: usp_38_diff_out_14_2_109 (protein)
chain: KEEELKKKKEETLKKLDEAIKKAKELKEEVKKDPSKKEEAFKELFEKHDEAADAVGELNKLILENKELRELNKEVTEEVNKKITEYTEAVLEALEEIAEA
B2: usp_38_diff_out_14_2_110 (protein)
chain: AEEKLKKATKETLATLKEAIKLAKELKKEVKKDPSKKEEARKKLFEAHDKAADAVGKLAKLIEENKELRELNKKATKEVDKAITEYTKAALEALEEIEKA
B3: usp_38_diff_out_14_2_111 (protein)
chain: AKEELEKATKETLEVLKEATKLAKELKEEVKKDPSKAEEARKKLFEAHDKAGDAVGELNKLILENKELRELNKKATEEVNKAITEYTKATLEALETIAEA
B4: usp_38_diff_out_14_2_112 (protein)
chain: AKEELEKKKEETLKTLEEAIKKAKELKKEVEKDPSKKEEAFKELRKKHDEAADKVGELNKLILENKELRELNKKVTEEVNEKIKEYTEAVLEALEKIAEA
B5: usp_38_diff_out_14_2_113 (protein)
chain: AEEELKKAAEKTLKVLDEAIKNLKALKKKVEADPSKAEEATKEAFAAWDKAADAVGELNKLIEANREHRAERKEVTEKVNKKITELTDALTELLTAAAEA
B6: usp_38_diff_out_14_2_114 (protein)
chain: GEAEIKAATAETLAVLEEAIKKLKELTERVKADPSKAEEARKEAFEAWDKAADAVGALRKLMEAHREHRAEIKEATAKVNEAITKLTEALTETLELAAEA
B7: usp_38_diff_out_14_2_115 (protein)
chain: AVEELKKKTEETLKVLDEAIKKLKELTERVKKDPSTAEEAVKEAFKAWDKAADAVGELNKLILANREHRAENKEATKKVNEKITELTKALTEALTLAAEA
B8: usp_38_diff_out_14_2_116 (protein)
chain: AVEEIKAATDATLATLAAATAALAELKKRVEADPSLAEEARAEAFAAWDAAADAVGALNRLMEANREHRAERKEATAKINAALTTLTAALTETLEAAAAA
B9: usp_38_diff_out_14_2_117 (protein)
chain: GEEEIKKATEETLKVLKEAIKKLKELKKRVEEDPSKAAEATEEAFRAWDKAADAVGALNKLLEAHKEHREENKKATKEVNKAITELTEALTELLTAAAEA
B10: usp_38_diff_out_14_2_118 (protein)
chain: GEEELKEKKKATLATLDDAIAKAKALEAAVKADPSIAEQARAELRKAWDAAADAVGELERLIREHPEHRELNKEAIKEVNEKLTELTEALLAALQTIAEA
B11: usp_38_diff_out_14_2_119 (protein)
chain: AKAEIAKATAATLATLAAAIKKAKELTKKVKADPSLKEKARAELDKAWDAAGDAVGALNTLLLANKDLKAENKKATAATNAAITELTKTYTEALEAIEEA
B12: usp_38_diff_out_14_2_120 (protein)
chain: AVEEIKKATDDTLAKLDAAIAAAKALTAQVKADPSLKEQARAALNAAWDAAGDAVGALNKLLEANKEEKATNKEATAKTNAAITELTAAVLDALTTIEEA
B13: usp_38_diff_out_14_2_121 (protein)
chain: AKEELEKATKKALETLDKALEEAKRLKEEVKKDPSKAEEAFKRLREAWDKAADAVGELNKLMLEHKEEKETIKEATEKVNKKITELTKATLEALEEAAKA
B14: usp_38_diff_out_14_2_122 (protein)
chain: AEAELEAAAAATKATLEDAIKRVKELLEEVKKDPSKAEEALKELRRLWDEAADAVGALARLMEAHRELRALRKRITAEVNALITEFTEAVLELLEEIAEA
B15: usp_38_diff_out_14_2_78 (protein)
chain: MEEKVKKLKEEIEKLLEEAKKLLEEAKKLLKEGDELAEEVLEKLDKAFDKLGELAKLLRELRELDPSQRAFVKEMTKKANELIDELTELRTEALLILAER
B16: usp_38_diff_out_14_2_79 (protein)
chain: MEEKAKEVLKKLEEKTKEVKKVTEELEKALSGSKEEIEKAVEKAFKVLDEAGKVSAEAEEVRRENPKFRAEFKKAFKELDKELSKLSKAILEALEKIAEL
B17: usp_38_diff_out_14_2_80 (protein)
chain: AEEKLKKATEETLKVLKEAIKKAKELKKEVEADPSLAEKAREELLKAWDKAGDAVGALNKLIEENKEAKETRKKATEEVNKAIDELTKEVLEALQTAAEA
B18: usp_38_diff_out_14_2_81 (protein)
chain: AEEELKAATEKTLAVLDDAIKAAKELTKEVKKDPSLAEKAREKLLEEWDKAGDAVGELEKLILENKEAKETNKEAREKVNKKLDELTKAFLEALETAAEA
B19: usp_38_diff_out_14_2_82 (protein)
chain: AVEKIKKATEETLKVLEEAIKKFKELKKEVEADPSKAEEARKEILKAWDKAGDAVGALNKLIEENPEAKEENKEATKKVNEALTKLTKEALEALQAAAEA
B20: usp_38_diff_out_14_2_83 (protein)
chain: MEEEIKEKTKETLEEIEKAIKELKELEKEVKKDPSKKEEAYKKAFEKWDKAADKVGELEKLLRENKENPELNKKAKEEINEKLTKLTEEALKLLETIAEV
B21: usp_38_diff_out_14_2_84 (protein)
chain: MEEEIKKKTKETLKKIEEAIKRAKELKERVKKDPSLKEKAREELFKEWDEAADKVGELEKLLRENKENPELNKKAREEVNKKLTELTEVALETLELIAEV
B22: usp_38_diff_out_14_2_85 (protein)
chain: AEEKIKKATEKTLKKLEEAIKLAKELKEEVKKDPSKAEKAREELFKKWDEVGDAVGELAKLLEENKEIPALNKEANEKVNEKLTELTKATLEALEELAEA
B23: usp_38_diff_out_14_2_86 (protein)
chain: AEEELKKKTEETKKKLKEGIELAKKIKEEVKKDPSKAEELRKKLFEKHDEIGDKVGELAKLIEEHKEIPALRKEAVKEVNELLTEYTKALLEALEELAKA
B24: usp_38_diff_out_14_2_87 (protein)
chain: AEEELKKATKETLKKLEEHIKLAKELAERVKKDPSTAEQAREELFASWDEVGDKVGALAKLIEENKEIPELRKKAIEEVNKKLTEATEATLAALELLAEA
B25: usp_38_diff_out_14_2_88 (protein)
chain: AEEELKKATEETLKKLEEGIKLAKELTKKVKEDPSQAEKAREELFKKHDEIGDAVGRLAKLIEEHKEIPALNKEAVEEVNKKLTEYTEETLKALELLAEA
B26: usp_38_diff_out_14_2_89 (protein)
chain: GEEELEKKTKETLEKLEELIELAKKIKEEVEKDPSKAEELRKELFKKWDEVGEKVGELAKLIEEHKELPELNKKAVKEVNEKLSEATKEILEALELLAEA
B27: usp_38_diff_out_14_2_90 (protein)
chain: GEEELKKKYEETKKTLEEAIKKAKELKEEVKKDPSKAEEARKRLFEEWDKAADKVGELEKLIRENPEHKELNKKIIEEVNKLITELTKAALEALEAIAEA
B28: usp_38_diff_out_14_2_92 (protein)
chain: GKEKLEEKFKETKEKLKEAIKKAKELKKEVKKDPSKAEEAREELFKAWDEAGDKVGELEKLLRENPEYKELNKKIKEEVNKLITELTEAALEALEEIAKA
B29: usp_38_diff_out_14_2_93 (protein)
chain: GEEELKKLFEETKKVLEEAIKRAEELTKEVKADPSQAEKARKELFKAWDEAGDKVGELQKKIEENKEHKELNKKIIKEVNELITKLTEAALAALEEIAAA
B30: usp_38_diff_out_14_2_94 (protein)
chain: GEEELKKKYEETLKVLEEAIKEAKKIKEEVKKDPSIAEEKRKELFEKWDEAADKVGELQKLLEENPEHKELNKKIIEEVNKKITELTKAALEALEELAKA
B31: usp_38_diff_out_14_2_95 (protein)
chain: GEEELKKAAKETKEVLKKAIEEAKELEKKVKEDPSQAEQARKELFKKWDEAGDAVGKLEKLLRENPEHKELNKKIIEEVNKLINELTKAALKALETLAEA
B32: usp_38_diff_out_14_2_97 (protein)
chain: GKEELEKKFKETKKVLEEAIKKAKELKKEVEKDPSKAEEARKKLFEAWDKAADKVGELQKLLEENPEYKELNKKIIEEVNKLLTELTKAALEALELIAEA

Target: T1, USP38, Q8NB14
T1 chain: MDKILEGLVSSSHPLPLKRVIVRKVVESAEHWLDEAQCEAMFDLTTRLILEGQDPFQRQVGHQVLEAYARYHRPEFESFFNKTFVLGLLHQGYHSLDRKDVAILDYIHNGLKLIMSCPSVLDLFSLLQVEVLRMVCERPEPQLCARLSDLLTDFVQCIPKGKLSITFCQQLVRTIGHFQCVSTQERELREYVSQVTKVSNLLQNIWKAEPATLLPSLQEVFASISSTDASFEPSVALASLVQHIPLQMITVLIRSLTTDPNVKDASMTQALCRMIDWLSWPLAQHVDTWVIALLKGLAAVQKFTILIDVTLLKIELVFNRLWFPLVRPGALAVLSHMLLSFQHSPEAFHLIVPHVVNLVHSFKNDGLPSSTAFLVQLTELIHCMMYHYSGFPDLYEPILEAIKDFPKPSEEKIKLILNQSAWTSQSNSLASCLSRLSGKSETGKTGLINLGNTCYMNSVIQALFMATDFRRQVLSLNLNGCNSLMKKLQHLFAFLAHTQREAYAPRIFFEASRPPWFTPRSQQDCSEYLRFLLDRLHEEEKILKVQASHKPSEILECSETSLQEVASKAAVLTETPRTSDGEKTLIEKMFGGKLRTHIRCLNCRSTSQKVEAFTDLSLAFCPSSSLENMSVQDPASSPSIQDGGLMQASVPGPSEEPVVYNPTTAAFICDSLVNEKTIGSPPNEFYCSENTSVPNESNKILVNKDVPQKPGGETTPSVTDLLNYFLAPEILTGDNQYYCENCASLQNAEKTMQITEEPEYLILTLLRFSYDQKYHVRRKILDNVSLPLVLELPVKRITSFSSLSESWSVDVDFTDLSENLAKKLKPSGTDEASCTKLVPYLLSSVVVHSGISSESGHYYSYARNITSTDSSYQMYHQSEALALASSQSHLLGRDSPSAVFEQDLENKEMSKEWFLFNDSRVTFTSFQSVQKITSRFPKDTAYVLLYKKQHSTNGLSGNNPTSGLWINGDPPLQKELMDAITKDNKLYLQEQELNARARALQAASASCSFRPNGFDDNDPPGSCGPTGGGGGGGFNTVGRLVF
Assay: median log2 fold change of GCK-ALFA target abundance (FLAG IP / Myc IP barcode read proportion) (log2 ratio); each designed protein is fused to an ALFA-tag nanobody in HEK293 cells to bring the named protein to FLAG-tagged glucokinase (GCK); Myc marks an untargeted standard; higher = target protein stabilised (more abundant)
Details: target protein: 3xFLAG-MCP-GCK-ALFA reporter; HEK293 landing pad (RPLP)
How it was run: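 Sequencing of reverse-transcribed, amplified circular RNA barcodes from anti-FLAG and anti-Myc immunoprecipitates provided the readout for an ALFA-nanobody-fused binder library recombined into HEK293 landing-pad cells. Those cells were induced with 2 μg mL^−1 doxycycline, transfected with a plasmid expressing a FLAG-tagged target and a Myc-tagged standard, and lysed after 48 h. Target abundance is the per-binder median log2 ratio of FLAG to Myc barcode read proportions. Only barcodes at a proportion of ≥10^−7 in both replicates and binders with ≥3 barcodes per replicate were kept, with a 10^−6 pseudocount added before the two replicates were pooled.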

Going from B1 to B2, the “median log2 fold change” value falls from -0.1 to -0.599.

Compared with B3, B4 is higher in “median log2 fold change” value: -0.197 for the first, 0.0138 for the second.

B5 and B6 are within 0.2 log units of each other in “median log2 fold change” value: -0.258 for the first, -0.239 for the second.

B7 and B8 are within 0.2 log units of each other in “median log2 fold change” value: -0.246 for the first, -0.132 for the second.

B9 and B10 are within 0.2 log units of each other in “median log2 fold change” value: -0.0949 for the first, -0.0211 for the second.

B11 and B12 are within 0.2 log units of each other in “median log2 fold change” value: -0.186 for the first, -0.172 for the second.

B13 and B14 are within 0.2 log units of each other in “median log2 fold change” value: -0.64 for the first, -0.56 for the second.

Going from B15 to B16, the “median log2 fold change” value falls from 0.219 to -0.624.

Going from B17 to B18, the “median log2 fold change” value rises from -0.879 to -0.289.

Compared with B19, B20 is lower in “median log2 fold change” value: -0.116 for the first, -0.316 for the second.

Compared with B21, B22 is lower in “median log2 fold change” value: -0.366 for the first, -0.606 for the second.

B23 and B24 are within 0.2 log units of each other in “median log2 fold change” value: -0.431 for the first, -0.418 for the second.

B25 and B26 are within 0.2 log units of each other in “median log2 fold change” value: -0.277 for the first, -0.37 for the second.

Compared with B27, B28 is higher in “median log2 fold change” value: -0.724 for the first, -0.436 for the second.

B29 and B30 are within 0.2 log units of each other in “median log2 fold change” value: -0.0116 for the first, 0.0575 for the second.

B31 and B32 are within 0.2 log units of each other in “median log2 fold change” value: -0.416 for the first, -0.467 for the second.
